Measured values reported in PubChem BioAssay (NCI).
The panel holds about 79,000 compounds, 15% with a hit somewhere; the sample as a whole holds those more often. Activity calls are given as the source filed them. Cut-off read from the data, not from the text of the source: active = growth inhibition above about 70%; inactive = the rest. Residues, ends and D or L forms follow the SMILES beside them. *: point of attachment. Fmoc = O=C(OCC1c2ccccc2-c2ccccc21)*; Boc = CC(C)(C)OC(=O)*

Experiments:
[1] = NCI Yeast Anticancer Drug Screen. Data for the rad52 strain (AID 147);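 note: 0% = growth of vehicle-treated control cultures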; conditions: S. cerevisiae rad52 mutant growth inhibition, active compounds read high
How it was run: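 Inhibition of yeast growth, referenced to vehicle controls, was the measured output for a strain with defective DNA damage repair.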

[2] = NCI Yeast Anticancer Drug Screen. Data for the wt1 strain (AID 149);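 note: 0% = growth of vehicle-treated wt1 cultures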; conditions: S. cerevisiae wt1 strain (SPY 50644) growth inhibition, active compounds read high
How it was run: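 Using yeast strain wt1, compound-induced growth inhibition was determined against vehicle-treated cultures.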

[3] = NCI Yeast Anticancer Drug Screen. Data for the rad50EPP+ strain (AID 151);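 note: 0% = growth of vehicle-treated control cultures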; conditions: S. cerevisiae rad50 mutant strain, active compounds read high
How it was run: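 Genetically defined yeast (rad50EPP+, DNA damage repair alteration) is grown with compound, and inhibition of growth is expressed relative to vehicle-treated controls.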

[4] = NCI Yeast Anticancer Drug Screen. Data for the mgt1 strain (AID 153); conditions: S. cerevisiae mgt1 mutant growth inhibition, active compounds read high
How it was run: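 In the mgt1 strain, test compounds were added and growth inhibition was determined relative to vehicle-treated controls.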

[5] = NCI Yeast Anticancer Drug Screen. Data for the rad50 strain (AID 155);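 note: 0% = growth of vehicle-only cultures of the same strain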; conditions: S. cerevisiae rad50 strain growth inhibition, active compounds read high
How it was run: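 Relative growth inhibition (compound vs vehicle) was measured in yeast with a defined repair-gene alteration.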

[6] = NCI Yeast Anticancer Drug Screen. Data for the mec2-1 strain (AID 157); conditions: S. cerevisiae mec2-1 strain, active compounds read high
How it was run: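 Each compound was tested on mec2-1 yeast, a strain altered in DNA damage repair or cell cycle control. Growth inhibition is reported relative to vehicle.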

[7] = NCI Yeast Anticancer Drug Screen. Data for the rad14 strain (AID 159);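 note: 0% = growth of vehicle-treated control cultures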; conditions: S. cerevisiae rad14 strain growth inhibition, active compounds read high
How it was run: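 Screen for anticancer potential: a yeast strain altered in DNA damage repair is grown with compound, and reduced growth is quantified against vehicle controls.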

[8] = NCI Yeast Anticancer Drug Screen. Data for the sgs1 mgt1 strain (AID 161);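 note: 0% = growth of cultures given vehicle only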; conditions: S. cerevisiae sgs1 mgt1 strain, active compounds read high
How it was run: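 Read-out: growth inhibition vs vehicle controls. Cells: mutant yeast strain deficient in DNA damage repair.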

[9] = NCI Yeast Anticancer Drug Screen. Data for the CLN2oe strain (AID 163);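 note: 0% = growth of vehicle-only control cultures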; conditions: S. cerevisiae CLN2oe strain, active compounds read high
How it was run: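 First, the altered yeast strain was treated with each compound; second, its growth was measured; finally, inhibition was derived by comparison with vehicle controls.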

[10] = NCI Yeast Anticancer Drug Screen. Data for the cln2 rad14 strain (AID 165);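 note: 0% = growth equal to vehicle treated cultures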; conditions: S. cerevisiae cln2 rad14 strain, active compounds read high
How it was run: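 Test compounds were added to cln2 rad14 yeast cultures; inhibition of growth was then determined by comparison with vehicle treatment.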

[11] = NCI Yeast Anticancer Drug Screen. Data for the bub3 strain (AID 167); conditions: S. cerevisiae bub3 mutant strain, active compounds read high
How it was run: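 Screening used yeast with an engineered genetic alteration affecting cell cycle control. Compound-exposed cultures were compared with vehicle cultures, and reduced growth was taken as inhibition.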

[12] = NCI Yeast Anticancer Drug Screen. Data for the wt2 strain (AID 169);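 note: 0% = growth of vehicle-treated yeast cultures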; conditions: S. cerevisiae wt2 strain growth inhibition, active compounds read high
How it was run: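 The panel's yeast strains carry defined changes in DNA repair or cell cycle genes. Each strain is grown with compound, and growth loss is scored relative to vehicle.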

[13] = NCI Yeast Anticancer Drug Screen. Data for the mlh1 strain (AID 171);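 note: 0% = growth of vehicle-treated control cultures of the same strain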; conditions: S. cerevisiae mlh1 strain growth inhibition, active compounds read high
How it was run: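 Inhibition values reflect reduced yeast growth in the presence of compound, referenced to vehicle controls, using a strain chosen for its alteration in DNA repair or cell cycle control.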

[14] = NCI Yeast Anticancer Drug Screen. Data for the sgs1 strain (AID 173);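 note: 0% = growth of vehicle-only control cultures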; conditions: S. cerevisiae sgs1 mutant, active compounds read high
How it was run: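 Vehicle-treated cultures served as reference for growth inhibition of a yeast strain altered in DNA damage repair or cell cycle control after compound exposure.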

[15] = NCI Yeast Anticancer Drug Screen. Data for the mlh1 rad18 strain (AID 175); conditions: S. cerevisiae mlh1 rad18 strain growth inhibition, active compounds read high
How it was run: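 Inhibition values reflect reduced growth of mutant yeast versus vehicle-treated controls following compound exposure; the mutations affect DNA damage repair.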

[16] = NCI Yeast Anticancer Drug Screen. Data for the rad18 strain (AID 177); conditions: S. cerevisiae rad18 mutant growth inhibition, active compounds read high
How it was run: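 Steps: expose repair-mutant yeast to compound; measure growth; express as inhibition relative to vehicle control.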

[17] = at 5.0 µM (retest, dose inferred, filed as 0.5)
[18] = at 50.0 µM (retest, dose inferred, filed as 5.0)

Measured: growth inhibition

CC(C)(C)OC(=O)NCCCCC(NC(=O)C(Cc1c[nH]c2ccccc12)NC(=O)OCC1c2ccccc2-c2ccccc21)C(=O)O (stereo not drawn) (Fmoc-Trp-Lys(Boc)-OH; configuration not given here)
inactive: [1]; at 1.2 µM -3% | [1]; at 3.7 µM 0% | [1]; at 11.0 µM -2% | [1]; at 33.0 µM 10% | [1]; at 100.0 µM 58% | [2]; at 1.2 µM -2% | [2]; at 3.7 µM -2% | [2]; at 11.0 µM -3% | [2]; at 33.0 µM 2% | [2]; at 100.0 µM 50% | [3]; at 1.2 µM -1% | [3]; at 3.7 µM 0% | [3]; at 11.0 µM 2% | [3]; at 33.0 µM 2% | [3]; at 100.0 µM -5% | [4]; at 1.2 µM 0% | [4]; at 3.7 µM 2% | [4]; at 11.0 µM -4% | [4]; at 33.0 µM 8% | [5]; at 1.2 µM -3% | [5]; at 3.7 µM -1% | [5]; [17] -19% | [5]; at 11.0 µM -3% | [5]; at 33.0 µM 11% | [5]; [18] 22% | [5]; at 50.0 µM 15.4% | [5]; at 100.0 µM 56% | [6]; at 1.2 µM -1% | [6]; at 3.7 µM -4% | [6]; [17] 1% | [6]; at 11.0 µM -4% | [6]; at 33.0 µM 9% | [6]; [18] 36% | [6]; at 50.0 µM 42.6% | [6]; at 100.0 µM 52% | [7]; at 1.2 µM -1% | [7]; at 3.7 µM 0% | [7]; at 11.0 µM 1% | [7]; at 33.0 µM 28% | [8]; [17] -13% | [8]; [18] 21% | [8]; at 50.0 µM 36.1% | [9]; at 1.2 µM 4% | [9]; at 3.7 µM 1% | [9]; at 11.0 µM -7% | [9]; at 33.0 µM 17% | [9]; at 100.0 µM 66% | [10]; [17] 37% | [10]; [18] 21% | [11]; at 1.2 µM -3% | [11]; at 3.7 µM -1% | [11]; [17] -19% | [11]; at 11.0 µM -1% | [11]; at 33.0 µM 6% | [11]; [18] 5% | [11]; at 50.0 µM 18.4% | [11]; at 100.0 µM 59% | [12]; at 1.2 µM 0% | [12]; at 3.7 µM -2% | [12]; at 11.0 µM -4% | [12]; at 33.0 µM 1% | [12]; at 100.0 µM 61% | [13]; at 1.2 µM -1% | [13]; at 3.7 µM -1% | [13]; at 11.0 µM -2% | [13]; at 33.0 µM 10% | [14]; at 1.2 µM -1% | [14]; at 3.7 µM 0% | [14]; at 11.0 µM 0% | [14]; at 33.0 µM 11% | [14]; at 100.0 µM 61% | [15]; [17] -11% | [15]; [18] 50% | [15]; at 50.0 µM 60.6% | [16]; at 1.2 µM -1% | [16]; at 3.7 µM -2% | [16]; at 11.0 µM -2% | [16]; at 33.0 µM 8% | [16]; at 100.0 µM 59%
active: [4]; at 100.0 µM 75% | [7]; at 100.0 µM 70% | [10]; at 50.0 µM 82.8% | [13]; at 100.0 µM 70%
